# Sampled rows, rich in hits. Any-hit rate of the full collection: about 3.2%.
# TR SRC2 fluor cs: alters Texas Red total fluorescence, flagging assay interference; TRb/SRC2 Texas Red total fluorescence interference; Potency, µM (series often up to 106 µM); 280,000 compounds, 0.29% hits; active = well fitted curve in either direction with a large enough effect; inconclusive = small, poorly fitted or top-dose-only effect
#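 Human TRβ ligand-binding domain (0.6 uM) and Texas Red SRC2 peptide (20 nM) in Tris buffer with 1 uM T3 and 5% DMSO were incubated with pinned compound for 5 hr at ambient temperature. Total fluorescence was computed as S + 2P (555/632 nm).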
# Tau fibril FP: blocks human tau fibril formation measured by polarization | P10636 | K18 P301L tau heparin fibrillization, Alexa594 FP, 6 h | Potency, µM (top dose mostly 57.7 µM), actives largely listed as inhibitors | 280,000 compounds, 0.39% hits; also: nearly all actives have a fitted effect of over 55% in size
#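 Human K18 P301L fragment (15 uM unlabeled plus 0.24 uM Alexa 594-labeled) in 100 mM sodium acetate pH 7 with compound, aggregation induced by 20 uM heparin for 6 hr at 37 C. ThT (30 uM) added for 1 hr, then Alexa 594 FP read.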
# TRb SRC2 PPI: TRbeta-SRC2 interaction inhibition | TRbeta-SRC2 peptide binding, fluorescence polarization; receptor liganded with 1 µM T3 | AID 1469 | Potency, µM (titrated, usually from 106 µM), usual class: inhibitors | 280,000 compounds, 0.065% hits; also: nearly all actives have a fitted effect of over 50% in size
# Target sequence (P10828 whole entry, looked up): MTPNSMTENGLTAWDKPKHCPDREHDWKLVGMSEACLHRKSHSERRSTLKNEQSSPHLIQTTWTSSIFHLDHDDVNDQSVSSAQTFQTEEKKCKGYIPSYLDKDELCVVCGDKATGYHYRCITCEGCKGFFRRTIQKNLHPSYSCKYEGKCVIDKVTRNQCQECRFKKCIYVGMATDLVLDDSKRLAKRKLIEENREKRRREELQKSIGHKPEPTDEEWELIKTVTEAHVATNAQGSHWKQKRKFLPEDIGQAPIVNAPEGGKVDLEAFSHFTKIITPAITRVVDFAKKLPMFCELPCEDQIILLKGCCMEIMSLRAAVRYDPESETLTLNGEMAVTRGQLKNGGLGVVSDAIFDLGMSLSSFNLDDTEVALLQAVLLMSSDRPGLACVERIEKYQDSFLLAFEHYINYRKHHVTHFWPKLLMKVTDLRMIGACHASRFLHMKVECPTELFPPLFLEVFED
#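 Decrease in fluorescence polarization of 20 nM Texas Red SRC2 coactivator peptide flagged inhibition of its binding to 0.6 uM TRb LBD; 1 uM T3 included, incubation 5 hr, ex 555/em 632 nm.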
# Tau fluor counter: counter-screen for tau fibril formation inhibitors; Potency, µM (highest dose often 57.7 µM); 280,000 compounds, 0.93% hits; tau K18 P301L Alexa594 fluorescence, heparin fibrillization; also: nearly all actives have a fitted effect of over 55% in size
#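 Human tau K18 P301L (15 uM unlabeled, 0.24 uM Alexa 594-labeled) in 100 mM sodium acetate pH 7 with 20 uM heparin, 6 hr at 37 C. ThT 30 uM added, 1 hr ambient; Alexa 594 FP and total fluorescence read at 555/632 nm.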
# GoLoco inh red: blocks human Gai1 binding to RGS12 GoLoco peptide, red readout; P63096; Gai1:RGS12 GoLoco peptide FP, rhodamine, 10 min; Potency, µM (top dose mostly 61.6 µM), actives largely listed as inhibitors; 230,000 compounds, 0.44% hits; AID 880; active = well fitted inhibition curve with a large enough effect, not every such curve was filed as active; inactive = no such curve, though single readings can be large or run the other way; also: nearly all actives have a fitted effect of over 30% in size
# Tau fibril ThT: tau fibrillization inhibition (ThT binding); recombinant tau K18 P301L, heparin-induced fibrillization, ThT fluorescence; AID 1460; Potency, µM (titrated, usually from 57.4 µM), usual class: inhibitors; P10636; 270,000 compounds, 2.1% hits; also: nearly all actives have a fitted effect of over 55% in size
#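 Fibril formation assay: tau K18 P301L at 15 uM with trace Alexa 594 label, heparin inducer 20 uM, pH 7 sodium acetate buffer, 37 C for 6 hr; endpoint ThT signal.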
# Hits are given with their value; - = inactive; ? = inconclusive; . = no result given; [ ] = remark or other dose. Unless noted, calls follow the shape of the dose curve; as a rule, active = well fitted curve in the direction sought with a large enough effect; inconclusive = small, poorly fitted or top-dose-only effect, or another doubt; inactive = no such curve, though single readings can be large; an effect the other way counts as inactive or inconclusive.
SMILES,TR SRC2 fluor cs,Tau fibril FP,TRb SRC2 PPI,Tau fluor counter,GoLoco inh red,Tau fibril ThT
COc1ccc(-c2[nH]c(-c3ccc(F)cc3)nc2SCC(=O)NC2CCCC2)cc1,-,-,-,-,-,-
CCOC(=S)SSC(=S)OCC,-,.,-,.,.,.
COc1ccc(C2=Nn3c(nnc3-c3ccc(OC)cc3OC)SC2)c(OC)c1,-,.,-,.,.,.
O=C(O)COc1ccc2ccccc2c1,-,.,-,.,.,.
CCCc1cc(C(=O)Cc2nc3ccccc3s2)c(O)cc1O,-,-,-,20µM[quencher],-,25µM
CCOC(=O)CSc1c(-c2cccs2)[nH]c2ccccc12,-,?,-,8.9µM[quencher],-,?
Cc1cccc(Cn2c(C(=O)OC(C)C)cc3c2ccn3C)c1,-,?,?,?,-,35.5µM
O=C(CSc1ccccc1)Nc1nnc(COc2ccc(Cl)cc2)s1,-,?,-,?,-,28µM
NC(=O)CC(NC(=O)c1ccccc1)c1ccc(NCCOc2ccccc2)c([N+](=O)[O-])c1 (stereo unspecified),-,-,-,-,-,13µM
COc1ccc2nc(N=Nc3ccc(O)c4ccccc34)sc2c1,-,-,-,?,-,2.5µM
COc1ccc(OC)c(Nc2nc(-c3sc(NC(=O)CC(C)C)nc3C)cs2)c1,-,-,-,13µM[quencher],-,?
Cc1cc(C)n2nc(/C(C#N)=C/c3ccccn3)c(C#N)c2n1,-,?,-,?,-,22µM
COc1cc(-c2nc(-c3ccccc3)c(-c3cccs3)[nH]2)cc(OC)c1OC,-,?,-,?,-,-
O=C(NCC(c1ccco1)S(=O)(=O)c1cccs1)c1ccccc1F (stereo unspecified),-,-,-,-,.,-
CC[C@H]1C(c2cccc(C)c2)=NN(c2ccccc2)[C@@H]1CO,-,?,-,32µM[quencher],-,?
CCOC(=O)c1c(C=O)c(C)n(Cc2ccc(Cl)cc2)c1C,-,-,-,-,-,?
Cc1ccc(S(C)(=O)=O)cc1S(=O)(=O)Nc1cccc(Cl)c1,-,-,-,-,-,-
CC[n+]1ccccc1/C=C/c1ccc(N(C)C)cc1,-,-,-,-,-,14µM
CCCCCC(=O)Nc1nc(C)c(-c2csc(Nc3ccccc3OC)n2)s1,-,?,-,11µM[quencher],-,?
Cc1cc(/C=C\c2ccc3cc(N(C)C)ccc3[n+]2C)c(C)n1-c1ccccc1,14µM[fluorescent],.,?,.,-,.
O=C1c2c(O)cc(O)cc2O[C@H](c2ccc(O)c(O)c2)C1O (stereo partly specified),-,.,-,.,.,.
Nc1c(N=Nc2ccc(-c3ccc(N=Nc4cc(S(=O)(=O)O)c5ccccc5c4N)cc3)cc2)cc(S(=O)(=O)O)c2ccccc12,?,-,?,-,-,1.1µM
[O-]/[N+](=N\O)c1ccccc1,-,.,-,.,-,.
CC(O)(c1ccc(Cl)cc1)c1ccc(Cl)cc1,-,.,-,.,.,.
O=C(CCNc1ccc(F)cc1)c1cccc([N+](=O)[O-])c1,-,-,-,16µM[quencher],-,?
SMILES,TR SRC2 fluor cs,Tau fibril FP,TRb SRC2 PPI,Tau fluor counter,GoLoco inh red,Tau fibril ThT
Cc1ccc(NCC(O)C(O)C(O)CO)c(N=Nc2ccccc2)c1C (stereo unspecified),-,-,-,13µM[quencher],-,2.5µM
O=S(=O)(O)c1ccc(N=Nc2c(O)ccc3cc(S(=O)(=O)O)ccc23)cc1,?,.,-,.,.,.
Cc1ccnc(SCC(=O)c2cccc([N+](=O)[O-])c2)n1,-,-,-,-,-,-
Cc1ccc(C(=O)N/N=C/c2ccc(-c3ccccc3[N+](=O)[O-])o2)cn1,32µM[quencher],-,?,-,-,-
CC1CCN(c2ccc(NC(=O)Cc3ccccc3)cc2)CC1,-,-,-,-,-,-
Cc1ccc(-n2c(Cl)c(Cl)nc(Cl)c2=O)cc1,-,?,-,-,2µM,?

# High-throughput results as filed in PubChem BioAssay.
